# Measurements: PubChem BioAssay AID1452 (National Center for Advancing Translational Sciences (NCATS), 2008)
# Screen size: about 150,000 compounds; about 190 (0.13%) were called active. About 2% were inconclusive and are not listed. This is one part of a sample in which actives are shown more often than they occur. The call rests on the fitted dose curve; in most records, active means well fitted inhibition curve with a large enough effect; inconclusive means small, poorly fitted or top-dose-only effect; inactive means flat fitted curve, though single readings scatter.
# Target: Polyunsaturated fatty acid lipoxygenase ALOX12 (Homo sapiens) (UniProt P18054)
# Sequence (P18054 whole entry, looked up): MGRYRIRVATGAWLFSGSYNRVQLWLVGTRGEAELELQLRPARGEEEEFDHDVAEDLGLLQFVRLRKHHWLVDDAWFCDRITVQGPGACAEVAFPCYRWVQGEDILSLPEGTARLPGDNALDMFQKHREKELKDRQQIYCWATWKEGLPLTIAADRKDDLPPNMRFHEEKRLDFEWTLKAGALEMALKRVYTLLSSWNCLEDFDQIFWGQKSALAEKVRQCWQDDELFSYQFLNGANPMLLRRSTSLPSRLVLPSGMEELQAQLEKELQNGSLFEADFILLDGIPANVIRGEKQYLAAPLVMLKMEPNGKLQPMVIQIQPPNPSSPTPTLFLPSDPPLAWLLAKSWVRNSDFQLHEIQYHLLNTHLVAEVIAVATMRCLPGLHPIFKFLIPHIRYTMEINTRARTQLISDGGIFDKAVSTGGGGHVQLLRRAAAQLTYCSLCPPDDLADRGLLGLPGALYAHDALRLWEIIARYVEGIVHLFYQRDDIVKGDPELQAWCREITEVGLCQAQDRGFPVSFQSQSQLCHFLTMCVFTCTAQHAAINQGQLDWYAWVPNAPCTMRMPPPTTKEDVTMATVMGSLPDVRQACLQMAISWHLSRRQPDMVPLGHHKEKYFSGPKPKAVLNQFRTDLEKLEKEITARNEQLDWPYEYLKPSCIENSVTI
# Assay: qHTS Assay for Inhibitors of 12-hLO (12-human lipoxygenase); further: nearly all actives have a fitted effect of over 55% in size
# Conditions: purified 12-hLO, xylenol orange hydroperoxide absorbance; series mostly up to 57.1 µM; activity change, negative = inhibition: at the top concentration
# Summary of the method: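 Xylenol orange chromogenic assay: hydroperoxide from 12hLO oxidises Fe(II), giving red-shifted Fe(III)-XO absorbance. Conditions: 150 nM enzyme, 40 uM arachidonic acid, 25 mM Hepes pH 7.0, 0.01% Triton X-100, 30 min, room temperature.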
# On the % scale 0 is the no-effect control and ±100 the full control effect.
row,Structure (SMILES),"activity change, negative = inhibition"
1,Cc1[nH]n(-c2ccccc2)c(=O)c1/C=N/NC(=O)c1ccoc1C,-1.41% (inactive)
2,C=CC1=C2C=C(C3CC3)N(C(CO)CO)C=C2C(=O)C(C)(OC(=O)c2ccco2)C1=O (configuration not stated),3.57% [at 11.4 µM] (inactive)
3,CCCC(=O)Nc1ccc(C(=O)N/N=C/c2ccc[nH]2)cc1,-0.0134% (inactive)
4,CC(=O)NNC1=Nc2ccccc2N(C)C(C)C1 (configuration not stated),1.24% (inactive)
5,COCCN1C(=O)N[C@@H](CCc2ccccc2)[C@H](C(C)=O)[C@H]1C,1.29% [at 11.4 µM] (inactive)
6,COCCNC(=O)c1ccc(N2CCC3(CC2)OCCO3)c([N+](=O)[O-])c1,3.27% (inactive)
7,COC(=O)C1=C(C(=O)OC)[C@@H]2Nc3ccccc3[C@@]23C[C@@H](C(=O)OC)N(S(=O)(=O)c2ccc([N+](=O)[O-])cc2)C3=N1,-6.39% [at 11.4 µM] (inactive)
8,CC(=O)c1ccc(NC(=S)NC(=O)CC(C)C)cc1,1.05% (inactive)
9,CCOC(=O)C1=C(C)c2ccccc2OC1C(=O)OCC (configuration not stated),1.63% [at 0.00818 µM] (inactive)
10,COc1ccc(CCNC(=O)COC(=O)C2CCCCC2)cc1,-0.0351% (inactive)
11,COc1cc(CCC(=O)OCC(=O)Nc2cccc(S(N)(=O)=O)c2)cc(OC)c1OC,3.81% (inactive)
12,O=C(CN1CCN(c2ccc(O)cc2)CC1)NC1CCCc2ccccc21 (configuration not stated),-5.85% (inactive)
13,O=C(CSC1CC(=O)N(CCc2ccccc2)C1=O)Nc1ccc(Cl)cc1 (configuration not stated),-7.76% (inactive)
14,CCc1nnc(NC(=O)/C=C/c2ccc(C)o2)s1,-2.76% (inactive)
15,CC(=O)CCC(=O)c1ccc2ccccc2c1,-1.87% (inactive)
16,O=C(O)CC(Cc1ccccc1)C(=O)Nc1ccc([N+](=O)[O-])cc1 (configuration not stated),-0.203% (inactive)
17,Cc1nc(-c2ccccc2)cn2c1nc1ccccc12,0.637% (inactive)
18,COc1cc(NC(=O)Nc2ccc(C)cc2)cc([N+](=O)[O-])c1,0.524% (inactive)
19,CCOC(=O)C1C/C(=C\C(C)=O)c2cccc(C(F)(F)F)c2O1 (configuration not stated),-1.22% [at 0.00818 µM] (inactive)
20,NS(=O)(=O)c1ccc(CNC(=O)c2ccc(Cl)cc2[N+](=O)[O-])cc1,-2.13% (inactive)
21,CC1=C(C(=O)Nc2cc(C)ccn2)C(c2cnn(C)c2)C2=C(CC(c3ccccc3)CC2=O)N1 (configuration not stated),-1.69% (inactive)

row,Structure (SMILES),"activity change, negative = inhibition"
1,CC(C)C(C)(C#N)NC(=O)CSc1nc2scc(-c3ccccc3)c2c(=O)[nH]1 (configuration not stated),-0.662% (inactive)
2,CC(C)(C)C1CCC(=NNC(=O)c2ccc(Br)o2)CC1 (configuration not stated),7.26% (inactive)
3,CCCCS(=O)(=O)N1C2=NC(C(=O)OC)=C(C(=O)OC)[C@@H]3N(Cc4ccccc4)c4ccccc4[C@]23C[C@H]1C(=O)OC,2.88% [at 11.4 µM] (inactive)
4,COc1ccc(C(=O)Nc2ccc(S(=O)(=O)NC(C)C)cc2)cc1,4.57% (inactive)
5,CCOC(=O)C1=C(N)N(c2ccc(C)cc2)C2=C(C(=O)CCC2)C1c1cccs1 (configuration not stated),1.9% (inactive)
6,CCCCC/C=C\C/C=C\CCCCCCCCCC(=O)O,0.814% (inactive)
7,CCCCC/C=C\C/C=C\C/C=C\CCCCC(=O)NCC(=O)O,5.86% (inactive)
8,COc1ccccc1OCC(=O)OCn1c(SC)nnc(C)c1=O,-0.32% (inactive)
9,Cc1cc(N2CCOCC2)nc(-c2ccc(Br)cc2)n1,1.56% (inactive)
10,CC(=O)c1c(C)[nH]c(C(=O)COC(=O)c2cccc(S(=O)(=O)N(C)c3ccccc3)c2)c1C,-3.3% (inactive)
11,COc1ccc(CCNc2cc(C)nc3c(-c4ccc(Cl)cc4)c(C)nn23)cc1OC,-1.48% (inactive)
12,CCCN=C1NC(=O)C(CC(=O)NCCc2ccc(OC)c(OC)c2)S1 (configuration not stated),-0.962% (inactive)
13,CCOC(=O)c1ccccc1N1C(=O)C2Sc3[nH]c(=O)sc3C(/C=C/c3ccccc3)C2C1=O (configuration not stated),-26% (inactive)
14,C[C@@H]1C(c2ccc(F)cc2)=NN(c2ccc(Br)cc2)[C@H]1C(=O)N1CCOC1=O,-4.22% [at 0.00818 µM] (inactive)
15,NC(=O)c1ccccc1N=Cc1ccc2ccccc2c1,-0.382% (inactive)
16,COc1ccc(-c2nc3c(c4c2C[C@H](c2ccccc2)OC4)CN(C(=O)c2cccnc2)CC3)c(C)c1,1.97% [at 11.4 µM] (inactive)
17,COc1ccc2c(-c3ccccc3)cc(SCC(=O)N(C)C3CCS(=O)(=O)C3)nc2c1 (configuration not stated),-4.74% (inactive)
18,COC(=O)C1=NNC2(c3ccc(C)cc3)C(=O)N(c3cccc(C)c3C)C(=O)C12 (configuration not stated),0.273% (inactive)
19,CCS(=O)(=O)Nc1cccc(-c2cc(-c3ccccc3)c3cc(C)ccc3n2)c1,1.99% (inactive)
20,CN(C(=O)CSc1nnc(-c2n[nH]c3ccccc23)o1)c1ccccc1,-2.11% (inactive)
21,C=CC1=C2C=C(C3CC3)N(CC(C)C)C=C2C(=O)C(C)(OC(=O)c2ccco2)C1=O (configuration not stated),0.586% [at 11.4 µM] (inactive)
